PMC7862700, “An all-to-all approach to the identification of sequence-specific readers for epigenetic DNA modifications on cytosine”

Legend:
Experiment in all cases: DAPPL (digital affinity profiling via proximity ligation, sequencing); 10 mM Tris-HCl pH 7.5, 50 mM NaCl, 1 mM DTT, 4% glycerol, room temperature, 30 min; GST-TFs on glutathione beads, 16-mer random dsDNA library, 0.1% formaldehyde crosslink after washing; high values mean tight binding
FLI1 = target: T1, FLI1 (Homo sapiens, UniProt Q01543 1-452); details: protein: recombinant; tags: N-terminal GST; dsDNA, one strand shown
T1 sequence: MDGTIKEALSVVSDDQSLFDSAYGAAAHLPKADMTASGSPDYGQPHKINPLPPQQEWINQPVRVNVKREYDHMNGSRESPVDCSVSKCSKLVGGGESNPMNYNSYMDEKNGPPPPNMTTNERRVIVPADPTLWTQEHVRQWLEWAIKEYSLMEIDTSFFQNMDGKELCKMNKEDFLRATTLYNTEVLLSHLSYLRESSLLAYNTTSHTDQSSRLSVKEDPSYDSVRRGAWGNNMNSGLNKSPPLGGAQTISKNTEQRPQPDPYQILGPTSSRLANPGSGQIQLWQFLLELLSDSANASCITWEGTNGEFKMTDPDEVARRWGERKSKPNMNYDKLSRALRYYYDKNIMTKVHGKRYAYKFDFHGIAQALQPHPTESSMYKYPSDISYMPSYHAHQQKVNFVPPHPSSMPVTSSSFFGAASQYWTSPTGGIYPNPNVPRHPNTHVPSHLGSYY
Outline: (§1)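 A tag-only sample was pooled with DNA-barcoded human transcription factors that had been expressed in yeast as GST fusions and captured on glutathione beads. The pools were incubated for 30 min at room temperature with 200 nmole of a random double-stranded 16-mer DNA library in Tris/NaCl/DTT/glycerol buffer, then washed, crosslinked with 0.1% formaldehyde, proximity-ligated (BsaI/T4 ligase, 1 h, 37 °C), PCR-amplified and sequenced on an Illumina NextSeq500. Binding signal is each hexamer's read frequency for a factor divided by its frequency for the tag-only sample.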

ELK1 = target: T2, ELK1 (Homo sapiens, UniProt P19419 1-428); details: protein: recombinant; tags: N-terminal GST; dsDNA, one strand shown
T2 sequence: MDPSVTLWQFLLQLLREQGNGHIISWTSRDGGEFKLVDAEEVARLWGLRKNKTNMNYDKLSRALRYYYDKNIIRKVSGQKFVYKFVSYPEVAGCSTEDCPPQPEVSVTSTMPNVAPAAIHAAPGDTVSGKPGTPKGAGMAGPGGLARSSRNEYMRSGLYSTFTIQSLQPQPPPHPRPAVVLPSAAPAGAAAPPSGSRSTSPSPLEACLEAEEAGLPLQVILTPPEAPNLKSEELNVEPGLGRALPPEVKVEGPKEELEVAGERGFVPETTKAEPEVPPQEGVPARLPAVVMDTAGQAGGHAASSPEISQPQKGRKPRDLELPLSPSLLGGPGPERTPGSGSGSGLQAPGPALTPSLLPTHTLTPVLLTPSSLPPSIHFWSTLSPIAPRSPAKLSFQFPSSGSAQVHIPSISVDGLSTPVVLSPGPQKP
Outline: as §1

GABPA = target: T3, GABPA (Homo sapiens, UniProt Q06546 1-454); details: protein: recombinant; tags: N-terminal GST; dsDNA, one strand shown
T3 sequence: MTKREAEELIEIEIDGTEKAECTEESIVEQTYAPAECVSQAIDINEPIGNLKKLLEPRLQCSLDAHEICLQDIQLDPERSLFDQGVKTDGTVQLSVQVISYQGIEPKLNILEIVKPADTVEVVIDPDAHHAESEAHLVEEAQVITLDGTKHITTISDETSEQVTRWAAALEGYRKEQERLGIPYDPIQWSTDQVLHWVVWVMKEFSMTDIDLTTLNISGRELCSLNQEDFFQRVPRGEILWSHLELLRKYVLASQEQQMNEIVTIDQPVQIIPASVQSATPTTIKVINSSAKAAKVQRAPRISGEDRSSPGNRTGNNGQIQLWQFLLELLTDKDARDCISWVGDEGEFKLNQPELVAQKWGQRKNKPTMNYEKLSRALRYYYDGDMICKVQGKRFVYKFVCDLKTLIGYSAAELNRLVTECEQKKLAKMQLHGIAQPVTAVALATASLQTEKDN
Outline: as §1

ERG = target: T4, ERG (Homo sapiens, UniProt P11308 1-479); details: protein: recombinant; tags: N-terminal GST; dsDNA, one strand shown
T4 sequence: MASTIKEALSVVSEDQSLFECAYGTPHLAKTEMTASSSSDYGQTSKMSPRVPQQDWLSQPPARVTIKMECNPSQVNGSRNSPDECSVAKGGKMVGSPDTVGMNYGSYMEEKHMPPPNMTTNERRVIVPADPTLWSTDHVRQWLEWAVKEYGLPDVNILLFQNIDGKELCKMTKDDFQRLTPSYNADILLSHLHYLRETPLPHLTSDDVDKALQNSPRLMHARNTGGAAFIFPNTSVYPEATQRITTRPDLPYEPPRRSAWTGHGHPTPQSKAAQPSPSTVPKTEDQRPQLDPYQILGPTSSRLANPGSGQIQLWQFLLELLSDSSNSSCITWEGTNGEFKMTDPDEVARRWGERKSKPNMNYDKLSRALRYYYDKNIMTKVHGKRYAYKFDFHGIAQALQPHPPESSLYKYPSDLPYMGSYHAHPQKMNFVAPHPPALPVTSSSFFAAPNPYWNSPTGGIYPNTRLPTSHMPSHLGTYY
Outline: as §1

ELF1 = ELF1 (Homo sapiens, UniProt P32519 1-619); details: protein: recombinant; tags: N-terminal GST; dsDNA, one strand shown
Outline: as §1

EHF = target: T5, EHF (Homo sapiens, UniProt Q9NZC4 1-300); details: protein: recombinant; tags: N-terminal GST; dsDNA, one strand shown
T5 sequence: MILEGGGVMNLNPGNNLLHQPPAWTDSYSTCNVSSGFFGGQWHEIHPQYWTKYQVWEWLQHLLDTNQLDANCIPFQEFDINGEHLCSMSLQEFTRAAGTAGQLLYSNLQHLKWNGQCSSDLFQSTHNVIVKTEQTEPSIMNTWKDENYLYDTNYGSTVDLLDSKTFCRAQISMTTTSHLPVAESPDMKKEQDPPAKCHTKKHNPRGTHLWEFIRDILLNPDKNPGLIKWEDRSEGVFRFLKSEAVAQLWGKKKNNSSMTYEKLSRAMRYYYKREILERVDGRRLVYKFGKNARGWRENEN
Outline: as §1

SPI1 = SPI1 (Homo sapiens, UniProt P17947 1-270); details: protein: recombinant; tags: N-terminal GST; dsDNA, one strand shown
Outline: as §1

SPIB = SPIB (Homo sapiens, UniProt Q01892 1-262); details: protein: recombinant; tags: N-terminal GST; dsDNA, one strand shown
Outline: as §1

ELK3 = target: T6, ELK3 (Homo sapiens, UniProt P41970 1-407); details: protein: recombinant; tags: N-terminal GST; dsDNA, one strand shown
T6 sequence: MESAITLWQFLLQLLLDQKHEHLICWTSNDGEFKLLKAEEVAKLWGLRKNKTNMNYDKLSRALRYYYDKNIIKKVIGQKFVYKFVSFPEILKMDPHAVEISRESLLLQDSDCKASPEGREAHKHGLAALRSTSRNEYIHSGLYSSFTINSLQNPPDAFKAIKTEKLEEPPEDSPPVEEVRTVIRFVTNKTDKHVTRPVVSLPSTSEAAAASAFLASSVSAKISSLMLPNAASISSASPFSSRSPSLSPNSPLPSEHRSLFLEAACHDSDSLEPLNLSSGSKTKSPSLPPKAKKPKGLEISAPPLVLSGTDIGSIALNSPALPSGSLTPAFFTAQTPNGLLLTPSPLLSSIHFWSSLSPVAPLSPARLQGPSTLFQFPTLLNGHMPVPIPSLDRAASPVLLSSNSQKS
Outline: as §1

FEV = target: T7, FEV (Homo sapiens, UniProt Q99581 1-238); details: protein: recombinant; tags: N-terminal GST; dsDNA, one strand shown
T7 sequence: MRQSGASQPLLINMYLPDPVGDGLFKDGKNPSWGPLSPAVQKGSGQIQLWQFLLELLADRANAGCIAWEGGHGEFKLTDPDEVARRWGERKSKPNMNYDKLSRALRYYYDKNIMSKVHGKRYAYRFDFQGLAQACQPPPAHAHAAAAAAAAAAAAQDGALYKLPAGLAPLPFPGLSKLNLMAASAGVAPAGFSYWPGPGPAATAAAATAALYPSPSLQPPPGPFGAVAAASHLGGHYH
Outline: as §1

ETV5 = ETV5 (Homo sapiens, UniProt P41161 1-510); details: protein: recombinant; tags: N-terminal GST; dsDNA, one strand shown
Outline: as §1

HSF1 = HSF1 (Homo sapiens, UniProt Q00613 1-529); details: protein: recombinant; tags: N-terminal GST; chain copies: 3; dsDNA, one strand shown
Outline: as §1

SPIC = target: T8, SPIC (Homo sapiens, UniProt Q8N5J4 1-248); details: protein: recombinant; tags: N-terminal GST; dsDNA, one strand shown
T8 sequence: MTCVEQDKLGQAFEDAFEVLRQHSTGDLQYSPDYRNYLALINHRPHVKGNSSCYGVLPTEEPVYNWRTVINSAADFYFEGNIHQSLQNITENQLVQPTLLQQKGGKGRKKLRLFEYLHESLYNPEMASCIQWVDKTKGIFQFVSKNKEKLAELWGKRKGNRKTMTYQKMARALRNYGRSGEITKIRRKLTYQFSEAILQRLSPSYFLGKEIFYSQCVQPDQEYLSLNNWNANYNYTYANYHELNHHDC
Outline: as §1

ELF4 = ELF4 (Homo sapiens, UniProt Q99607 1-663); details: protein: recombinant; tags: N-terminal GST; dsDNA, one strand shown
Outline: as §1

ELK4 = target: T9, ELK4 (Homo sapiens, UniProt P28324-2 1-405); details: protein: recombinant; tags: N-terminal GST; dsDNA, one strand shown
T9 sequence: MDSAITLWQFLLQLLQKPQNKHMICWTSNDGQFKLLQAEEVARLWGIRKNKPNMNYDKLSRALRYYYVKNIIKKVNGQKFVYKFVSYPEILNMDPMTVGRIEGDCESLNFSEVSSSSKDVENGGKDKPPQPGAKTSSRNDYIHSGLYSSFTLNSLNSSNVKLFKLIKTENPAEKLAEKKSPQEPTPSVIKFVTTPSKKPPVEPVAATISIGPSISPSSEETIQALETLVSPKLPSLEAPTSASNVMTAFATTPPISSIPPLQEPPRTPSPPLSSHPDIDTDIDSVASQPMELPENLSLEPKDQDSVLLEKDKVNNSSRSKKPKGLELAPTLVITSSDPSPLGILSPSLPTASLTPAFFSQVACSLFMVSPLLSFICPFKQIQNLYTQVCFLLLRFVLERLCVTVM
Outline: as §1

ETV2 = target: T10, ETV2 (Homo sapiens, UniProt O00321 1-342); details: protein: recombinant; tags: N-terminal GST; dsDNA, one strand shown
T10 sequence: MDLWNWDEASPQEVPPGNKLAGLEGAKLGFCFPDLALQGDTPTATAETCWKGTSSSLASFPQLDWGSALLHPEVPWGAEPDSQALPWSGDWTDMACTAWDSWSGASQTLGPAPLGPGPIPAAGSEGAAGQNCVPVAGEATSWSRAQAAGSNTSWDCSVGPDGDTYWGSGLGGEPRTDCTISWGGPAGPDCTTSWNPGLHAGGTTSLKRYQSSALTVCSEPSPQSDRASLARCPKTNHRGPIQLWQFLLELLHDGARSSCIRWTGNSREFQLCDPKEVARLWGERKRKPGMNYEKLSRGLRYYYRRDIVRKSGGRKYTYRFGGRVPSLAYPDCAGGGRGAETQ
Outline: as §1

ELF3 = target: T11, ELF3 (Homo sapiens, UniProt P78545 1-371); details: protein: recombinant; tags: N-terminal GST; dsDNA, one strand shown
T11 sequence: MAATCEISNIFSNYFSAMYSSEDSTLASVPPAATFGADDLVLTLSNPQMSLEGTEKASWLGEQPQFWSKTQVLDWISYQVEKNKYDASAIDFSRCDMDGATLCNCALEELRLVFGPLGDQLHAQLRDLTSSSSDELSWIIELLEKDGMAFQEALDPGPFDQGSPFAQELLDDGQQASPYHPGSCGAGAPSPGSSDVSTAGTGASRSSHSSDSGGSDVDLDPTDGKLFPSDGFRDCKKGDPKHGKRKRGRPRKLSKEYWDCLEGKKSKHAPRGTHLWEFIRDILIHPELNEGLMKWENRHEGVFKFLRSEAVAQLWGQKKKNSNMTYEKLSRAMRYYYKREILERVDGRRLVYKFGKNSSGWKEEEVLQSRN
Outline: as §1

CRX = CRX (Homo sapiens, UniProt O43186 1-299); details: protein: recombinant; tags: N-terminal GST; dsDNA, one strand shown
Outline: as §1

ETV1 = ETV1 (Homo sapiens, UniProt P50549 1-477); details: protein: recombinant; tags: N-terminal GST; dsDNA, one strand shown
Outline: as §1

ELF4, sequence (Q99607 whole entry): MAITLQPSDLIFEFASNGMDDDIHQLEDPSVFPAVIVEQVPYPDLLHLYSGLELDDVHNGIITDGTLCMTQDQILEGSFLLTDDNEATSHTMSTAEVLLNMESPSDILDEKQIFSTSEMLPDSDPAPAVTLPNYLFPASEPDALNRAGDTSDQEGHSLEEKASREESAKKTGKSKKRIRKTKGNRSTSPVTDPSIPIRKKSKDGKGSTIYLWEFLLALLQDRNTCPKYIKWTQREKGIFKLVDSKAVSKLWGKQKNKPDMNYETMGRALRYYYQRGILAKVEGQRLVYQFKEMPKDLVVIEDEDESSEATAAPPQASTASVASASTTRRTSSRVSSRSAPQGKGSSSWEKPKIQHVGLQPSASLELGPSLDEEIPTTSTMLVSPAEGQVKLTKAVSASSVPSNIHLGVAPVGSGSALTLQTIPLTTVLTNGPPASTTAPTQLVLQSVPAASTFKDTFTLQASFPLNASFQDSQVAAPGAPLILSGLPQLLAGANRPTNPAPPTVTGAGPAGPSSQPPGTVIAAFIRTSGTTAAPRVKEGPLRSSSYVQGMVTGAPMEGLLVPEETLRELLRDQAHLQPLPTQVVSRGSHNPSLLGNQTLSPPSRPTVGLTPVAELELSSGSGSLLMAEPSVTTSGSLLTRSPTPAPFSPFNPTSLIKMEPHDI
SPIB, sequence (Q01892 whole entry): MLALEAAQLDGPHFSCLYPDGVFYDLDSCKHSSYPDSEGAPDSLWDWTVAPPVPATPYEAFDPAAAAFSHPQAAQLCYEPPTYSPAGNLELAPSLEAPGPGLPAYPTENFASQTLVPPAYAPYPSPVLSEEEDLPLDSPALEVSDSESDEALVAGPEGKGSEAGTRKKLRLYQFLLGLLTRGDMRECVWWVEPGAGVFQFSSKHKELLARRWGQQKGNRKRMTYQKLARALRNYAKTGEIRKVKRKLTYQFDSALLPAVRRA
ELF1, sequence (P32519 whole entry): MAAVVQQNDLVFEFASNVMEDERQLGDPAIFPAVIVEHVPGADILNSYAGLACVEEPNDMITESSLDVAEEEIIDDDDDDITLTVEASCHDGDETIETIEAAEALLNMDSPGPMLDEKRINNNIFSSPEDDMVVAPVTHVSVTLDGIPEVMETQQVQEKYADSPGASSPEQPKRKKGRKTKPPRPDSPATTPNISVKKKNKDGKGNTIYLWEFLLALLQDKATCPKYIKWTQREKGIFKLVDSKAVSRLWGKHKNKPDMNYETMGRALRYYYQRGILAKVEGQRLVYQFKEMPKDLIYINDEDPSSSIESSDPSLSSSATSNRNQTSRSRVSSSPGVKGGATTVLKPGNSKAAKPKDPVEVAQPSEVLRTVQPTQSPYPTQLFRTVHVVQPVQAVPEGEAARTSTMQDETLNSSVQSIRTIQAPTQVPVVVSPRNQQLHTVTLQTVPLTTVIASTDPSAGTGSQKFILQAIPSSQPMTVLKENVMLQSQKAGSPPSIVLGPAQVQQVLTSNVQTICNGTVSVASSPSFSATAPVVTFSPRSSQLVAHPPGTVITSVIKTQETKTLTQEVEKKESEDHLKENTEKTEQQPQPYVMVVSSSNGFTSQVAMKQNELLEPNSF
CRX, sequence (O43186 whole entry): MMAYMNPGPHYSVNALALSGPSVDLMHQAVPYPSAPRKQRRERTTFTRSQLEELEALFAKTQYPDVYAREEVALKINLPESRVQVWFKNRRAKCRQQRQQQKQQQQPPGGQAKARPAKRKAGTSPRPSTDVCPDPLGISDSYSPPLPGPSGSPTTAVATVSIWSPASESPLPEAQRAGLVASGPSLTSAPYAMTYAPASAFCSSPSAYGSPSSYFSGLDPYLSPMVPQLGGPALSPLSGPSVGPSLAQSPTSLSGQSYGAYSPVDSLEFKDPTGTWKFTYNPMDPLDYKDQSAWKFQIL
HSF1, sequence (Q00613 whole entry): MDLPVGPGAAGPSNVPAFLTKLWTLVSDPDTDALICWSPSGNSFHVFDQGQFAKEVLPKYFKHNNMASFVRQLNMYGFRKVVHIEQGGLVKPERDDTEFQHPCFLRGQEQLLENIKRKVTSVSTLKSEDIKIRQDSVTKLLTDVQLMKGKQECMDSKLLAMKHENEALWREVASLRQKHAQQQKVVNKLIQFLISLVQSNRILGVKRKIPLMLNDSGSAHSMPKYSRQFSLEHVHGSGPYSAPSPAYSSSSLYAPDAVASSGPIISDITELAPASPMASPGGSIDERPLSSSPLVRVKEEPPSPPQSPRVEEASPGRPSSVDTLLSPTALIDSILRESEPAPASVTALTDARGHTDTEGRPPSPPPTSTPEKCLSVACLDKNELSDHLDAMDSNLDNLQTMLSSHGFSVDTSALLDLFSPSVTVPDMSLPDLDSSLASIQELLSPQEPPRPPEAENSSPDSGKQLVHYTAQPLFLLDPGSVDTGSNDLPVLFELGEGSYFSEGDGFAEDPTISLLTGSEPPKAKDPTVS
ETV5, sequence (P41161 whole entry): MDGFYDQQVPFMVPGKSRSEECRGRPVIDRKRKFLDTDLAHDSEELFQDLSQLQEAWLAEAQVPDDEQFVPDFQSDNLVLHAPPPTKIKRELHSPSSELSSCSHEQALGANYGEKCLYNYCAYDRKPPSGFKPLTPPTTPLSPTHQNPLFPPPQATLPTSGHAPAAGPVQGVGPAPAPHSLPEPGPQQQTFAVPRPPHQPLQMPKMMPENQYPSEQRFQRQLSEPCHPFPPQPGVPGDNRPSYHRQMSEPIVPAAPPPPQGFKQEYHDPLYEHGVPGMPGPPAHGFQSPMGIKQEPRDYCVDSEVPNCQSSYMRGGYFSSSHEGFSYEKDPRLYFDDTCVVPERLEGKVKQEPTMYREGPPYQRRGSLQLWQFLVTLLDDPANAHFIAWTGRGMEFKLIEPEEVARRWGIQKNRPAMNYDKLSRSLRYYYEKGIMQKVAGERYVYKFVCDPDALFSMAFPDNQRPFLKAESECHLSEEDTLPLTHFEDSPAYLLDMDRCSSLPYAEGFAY
ETV1, sequence (P50549 whole entry): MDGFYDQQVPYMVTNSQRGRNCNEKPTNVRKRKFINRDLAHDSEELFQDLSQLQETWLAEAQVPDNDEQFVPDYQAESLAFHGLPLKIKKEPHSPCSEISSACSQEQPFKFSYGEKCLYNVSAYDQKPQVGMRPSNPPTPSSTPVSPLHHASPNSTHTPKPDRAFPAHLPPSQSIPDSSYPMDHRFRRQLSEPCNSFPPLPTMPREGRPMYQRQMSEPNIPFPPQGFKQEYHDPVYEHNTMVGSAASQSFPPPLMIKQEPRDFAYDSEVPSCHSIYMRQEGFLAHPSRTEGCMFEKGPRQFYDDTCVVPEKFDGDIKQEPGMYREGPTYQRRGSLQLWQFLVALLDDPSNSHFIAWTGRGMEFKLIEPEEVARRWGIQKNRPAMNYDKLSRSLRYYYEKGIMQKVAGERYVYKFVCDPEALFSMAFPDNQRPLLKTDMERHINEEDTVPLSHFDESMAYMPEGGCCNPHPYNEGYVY

For CTCAAT, the binding signal (FLI1) was 1.28 fold enrichment (6-mer frequency, TF over GST control), the binding signal (ELK1) was 1.2 fold enrichment (6-mer frequency, TF over GST control) and the binding signal (GABPA) was 1.28 fold enrichment (6-mer frequency, TF over GST control). The binding signal (ERG) was 1.27 fold enrichment (6-mer frequency, TF over GST control), the binding signal (ELF1) was 1.23 fold enrichment (6-mer frequency, TF over GST control) and the binding signal (EHF) was 1.25 fold enrichment (6-mer frequency, TF over GST control). The binding signal (SPI1) was 1.33 fold enrichment (6-mer frequency, TF over GST control), the binding signal (SPIB) was 1.36 fold enrichment (6-mer frequency, TF over GST control) and the binding signal (ELK3) was 1.34 fold enrichment (6-mer frequency, TF over GST control). The binding signal (FEV) was 1.23 fold enrichment (6-mer frequency, TF over GST control), the binding signal (ETV5) was 1.31 fold enrichment (6-mer frequency, TF over GST control) and the binding signal (HSF1) was 1.17 fold enrichment (6-mer frequency, TF over GST control). The binding signal (SPIC) was 1.17 fold enrichment (6-mer frequency, TF over GST control), the binding signal (ELF4) was 1.26 fold enrichment (6-mer frequency, TF over GST control) and the binding signal (ELK4) was 1.3 fold enrichment (6-mer frequency, TF over GST control). The binding signal (ETV2) was 1.4 fold enrichment (6-mer frequency, TF over GST control), the binding signal (ELF3) was 1.22 fold enrichment (6-mer frequency, TF over GST control) and the binding signal (CRX) was 1.25 fold enrichment (6-mer frequency, TF over GST control). The binding signal (ETV1) was 1.27 fold enrichment (6-mer frequency, TF over GST control).
